NCOA2 inhibitor: inhibits human steroid receptor coactivator 2. AID 651957. hit rate 0.17% among 370,000. Q15596. HEK293 GAL4-SRC2 luciferase reporter, luminescence. inhibition, % at 9 µM;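 active means inhibition above the mean inhibition of all tested compounds plus 3 SD, set per campaign, cut at about 52% in these data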;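 further: 0% = DMSO treated cells and 100% = cells given Gossypol at 36 µM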
NCOA1 inh: inhibits human SRC1 coactivator. Q15788. HEK293 GAL4-SRC1 luciferase reporter, luminescence. inhibition, % at 3.6 µM. hit rate 0.12% among 360,000;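 active means inhibition above the campaign mean plus 3 SD, with each screening campaign given its own cutoff, cut at about 60% in these data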;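 further: 0% = DMSO treated cells and 100% = gossypol at 36 µM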
SRC3 inh: inhibits human SRC3 coactivator; HEK293 GAL4-SRC3 luciferase reporter, luminescence; hit rate 0.17% among 360,000; inhibition, % at 3.6 µM; Q9Y6Q9;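 active means inhibition above a per-campaign cutoff, the mean of all compounds plus 3 SD, cut at about 60% in these data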;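 further: 0% = DMSO-treated cells and 100% = gossypol-treated cells at 36 µM; higher means less SRC3-driven luciferase light from the GAL4 reporter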
NR5A2 inv ag: inverse agonists of human LRH-1 (NR5A2) | O00482 | HEK293T StAR-luciferase reporter, LRH-1 transfected, 24 h | inhibition, % at 3.6 µM | hit rate 0.13% among 360,000;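 active means inhibition above the mean inhibition of all tested compounds plus 3 SD, cut at about 73% in these data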;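 further: 0% = DMSO wells and 100% = reporter-only cells lacking LRH-1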
Target sequence (O00482 whole entry, looked up): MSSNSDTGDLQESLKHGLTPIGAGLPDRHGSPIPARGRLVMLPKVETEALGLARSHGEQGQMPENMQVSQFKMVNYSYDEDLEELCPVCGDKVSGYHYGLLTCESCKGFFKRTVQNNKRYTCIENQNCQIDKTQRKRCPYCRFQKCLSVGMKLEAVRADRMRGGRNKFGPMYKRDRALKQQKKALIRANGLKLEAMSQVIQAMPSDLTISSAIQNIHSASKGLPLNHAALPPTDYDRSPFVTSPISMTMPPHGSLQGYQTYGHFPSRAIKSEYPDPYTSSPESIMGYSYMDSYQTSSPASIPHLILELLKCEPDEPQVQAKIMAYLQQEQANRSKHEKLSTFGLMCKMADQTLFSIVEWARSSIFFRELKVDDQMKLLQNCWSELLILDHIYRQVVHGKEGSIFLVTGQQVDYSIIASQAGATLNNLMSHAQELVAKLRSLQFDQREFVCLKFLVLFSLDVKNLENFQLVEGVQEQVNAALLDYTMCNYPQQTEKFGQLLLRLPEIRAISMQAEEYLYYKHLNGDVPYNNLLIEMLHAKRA
LGR2 inh: inhibitors of bursicon-induced Drosophila LGR2 receptor cAMP signaling; hit rate 0.35% among 380,000; inhibition, % at 9.99 µM; HEK293 LGR2, CRE-luciferase, bursicon-stimulated, 4 h;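 active means drop in luminescence signal, shown as inhibition above about 50% in the replicate tests, limit read from the data, passing the limit was not always enough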;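 further: agonist challenge used bursicon conditioned medium at about half maximal strength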
Active calls of the source: *; / = no result shown. In the library only some 0.48% were active in any assay of this set; here they are far more common.

SMILES	NCOA2 inhibitor	NCOA1 inh	SRC3 inh	NR5A2 inv ag	LGR2 inh
CO[C@H]1CC[C@H]2CCOc3ccc(C#N)cc3C(=O)N(C)C[C@@H](OC)[C@H](C)C(=O)N(C)C[C@H]1O2	/	/	/	/	-19.2
COc1ccc(CC(=O)Nc2cccc(-c3nnc(-c4ccccc4)o3)c2)cc1OC	60.8*	36.2	50.8	-54.5	102.6*
O=C(COc1ccc2c(c1)OCO2)Nc1nccs1	-22.7	-79.8	-85.0	-94.2	60.5*
Cc1cc(C)c(C(=O)/C=C/c2ccc(C(C)C)cc2)c(=O)[nH]1	27.0	36.0	42.4	62.7	79.6*
Nc1nc(F)nc2c1ncn2[C@@H]1O[C@H](CO)[C@@H](O)[C@H]1O	69.0*	88.2*	92.4*	101.9*	75.3*
O=C1c2ccccc2C(=O)c2cc(N3CCCCC3)ccc21	-11.3	0.3	15.5	8.4	97.4*
C=CCn1c(C)cc(C(=O)CSc2nc3ccccc3[nH]2)c1C	13.5	14.4	29.5	0.2	59.5*
CCC[C@H](CN[C@@H](CNC)[C@H](C)CC)NCCc1cc(C(F)(F)F)cc(C(F)(F)F)c1	0.8	-7.2	8.8	-18.3	63.3*
O=C(NC1=NCCS1)C1COc2ccccc2O1 (centres undefined)	57.4*	22.1	28.5	-9.7	/
Cc1ccc(-c2nnc(NCc3nc4ccccc4[nH]3)c3ccccc23)cc1S(=O)(=O)N(C)C	9.1	-9.7	16.8	6.8	58.2*
O=C(O)c1ccc(N/N=C/c2c(F)cccc2Cl)cc1	-10.8	-30.9	-17.9	-87.0	76.3*
C[C@H]1CCCCO[C@@H](CN(C)C(=O)Nc2ccc(F)cc2)[C@@H](C)CN([C@@H](C)CO)C(=O)c2cc(NC(=O)C3CCCCC3)ccc2O1	/	/	/	/	65.6*
Oc1ccc(N=Nc2ccc3c(c2)OCCO3)c2ncccc12	56.8*	49.9	43.7	14.8	-18.7
O=C(C[C@@H]1CC[C@H]2[C@@H](COC[C@@H](O)CN2Cc2nccs2)O1)NCc1ccc(Oc2ccccc2)cc1	/	/	/	/	-15.6
CCC(=O)N(C)C[C@H]1Oc2cc(C3=CCCCC3)ccc2S(=O)(=O)N([C@@H](C)CO)C[C@@H]1C	/	/	/	/	12.6
C[C@H]1CN([C@@H](C)CO)C(=O)c2cc(NS(=O)(=O)c3ccc(F)cc3)ccc2O[C@@H]1CN(C)S(=O)(=O)c1ccccc1	/	/	/	/	11.2
Cc1c2cnn(CC(=O)N3CCOCC3)c(=O)c2c(C)n1Cc1ccc(F)cc1	10.9	-25.0	-15.3	-4.8	6.3
CCCN(C)C[C@@H]1OCCCC[C@@H](C)Oc2ccc(NS(=O)(=O)c3ccc(F)cc3)cc2C(=O)N([C@@H](C)CO)C[C@@H]1C	/	/	/	/	13.6
COc1ccccc1C(=O)Nc1ccc2c(c1)OC[C@@H](C)N(CC1CC1)C[C@@H](C)[C@@H](OC)CN(C)C2=O	/	/	/	/	-7.9
O=C(c1ccccc1)c1nn(-c2ccc(Cl)cc2)c(=O)cc1C(F)(F)F	68.9*	25.7	63.6*	84.9*	/
Cc1cc(C(=O)COC(=O)C2=NNC(=O)CC2)c(C)n1-c1ccccc1	25.3	-18.7	-2.2	0.9	-31.2
C[C@@H]1CN([C@@H](C)CO)C(=O)c2cccc(NC(=O)Nc3ccc(C(F)(F)F)cc3)c2O[C@@H]1CN(C)C(=O)Nc1cccc2ccccc12	/	/	/	/	67.3*
COc1ccc2c3c(n(C)c2c1)[C@H](CO)N(CC1CC1)CC31CCN(Cc2ccc(F)cc2)CC1	/	/	/	/	6.7
Nc1c(Cl)cnn(-c2ccccc2)c1=O	-9.2	-0.6	1.3	-9.6	4.0
O=C(C1CCCCC1)N1CC2(C1)[C@H](c1ccccc1)[C@H](CO)N2Cc1ccc(Cl)cc1	/	/	/	/	5.9
SMILES	NCOA2 inhibitor	NCOA1 inh	SRC3 inh	NR5A2 inv ag	LGR2 inh
COC(=O)c1ccc2c(c1)C(C)(C)C(/C=C/c1ccccc1O)=[N+]2C	18.7	19.3	59.4	18.3	56.2*
O=C(c1cccnc1)N1CC2(C1)[C@@H](c1ccccc1)[C@@H](CO)N2C(=O)C1CCC1	/	/	/	/	6.1
CCOc1ccc(C(=O)C(CCC(CN(C)C)C(=O)c2ccc(OCC)cc2)CN(C)C)cc1 (centres undefined)	51.6	5.9	41.0	88.2*	36.8
O=C(Nc1cnc2ccccn2c1=O)c1ccc(Cl)cc1Cl	-36.2	-56.8	-23.5	-167.3	70.6*
Cc1cccc(N/C=C/C(=O)c2cccs2)c1C	-86.7	-119.2	-60.7	-177.4	69.8*
CCC(C)Nc1nc(-c2ccccn2)nc2ccccc12 (centres undefined)	17.9	18.5	64.4*	80.6*	17.5
Cc1nc(Nc2nc3ccccc3o2)nc(C)c1C	-30.3	-76.0	-74.2	-153.6	/
CCCNC(=O)N1C[C@H](O)COC[C@@H]2O[C@H](CC(=O)N[C@H]3CCN(Cc4ccccc4)C3)CC[C@H]21	/	/	/	/	-0.4
Cc1ccc(-c2nn(-c3ccccc3)cc2CO)cc1	-50.8	-97.4	-71.5	-63.6	-38.7
Cc1cc(C)n2c(Nc3ccc4c(c3)OCCO4)c(-c3cc4ccccc4o3)nc2n1	37.0	/	/	42.6	92.2*
N#CC(C#N)=NNc1ccc2cn[nH]c2c1	-13.3	29.6	30.8	26.9	81.5*
O=C(O)CCC(NC(=O)c1ccc(Cl)cc1)C(=O)O (centres undefined)	-44.4	-26.2	9.9	9.0	-6.0
Cc1cc(C(=O)Nc2ccc(Cl)cc2)n(-c2ccccc2)n1	-22.7	-12.2	-9.9	-21.2	-11.6
CC[C@@H](C)[C@H](CNC)NC[C@@H](Cc1cccc2ccccc12)NCCc1cccc(C(F)(F)F)c1	1.3	3.8	-8.6	-10.0	14.4
Cc1c(C)c2cc(Cl)c(OCC(=O)Nc3ccccn3)cc2oc1=O	-12.6	-10.6	-28.3	-11.8	-3.0
COC(=O)c1cc(=O)n(-c2ccccc2)c(=Nc2ccccc2)s1	39.3	2.4	25.9	13.0	/
Cc1ccc(NC(=O)c2cc(C)n(-c3ccccc3)c2C)cc1	55.5*	64.9*	65.8*	67.7	/
O=C(Nc1ccc2ccccc2c1)c1ccccc1F	-53.6	-63.0	-74.6	-139.6	51.9*
Cc1ccc(-n2c(-c3ccc(Br)cc3)c[n+]3c2CCc2ccc4cccnc4c2-3)cc1	-15.5	74.5*	82.9*	99.8*	32.1
Cc1ccc(S(=O)(=O)N(C)C[C@H]2Oc3c(NC(=O)Nc4ccc(F)cc4)cccc3C(=O)N([C@H](C)CO)C[C@@H]2C)cc1	/	/	/	/	-1.9
CCOCC(=O)Nc1nc2ccc(C)cc2s1	-83.3	-113.1	-54.9	-105.8	/
Cc1ccc(C(=O)n2c(N)nc3ccccc32)cc1	25.4	17.9	32.4	-20.3	88.6*
CCOC(=O)c1cc2sccc2n1CC(=O)N1CCc2ccccc21	-3.1	38.7	66.7*	0.2	-6.7
C[C@@H]1CN([C@H](C)CO)C(=O)Cc2cc(NS(=O)(=O)c3ccc(Cl)cc3)ccc2O[C@H]1CN(C)Cc1ccc(C(=O)O)cc1	/	/	/	/	-0.7
CN(C)C(=O)C[C@H]1CC[C@H]2[C@@H](COc3ccc(NC(=O)NCc4ccccc4)cc3C(=O)N2C)O1	/	/	/	/	-8.0
Cc1cccc(N(C(=O)C(F)(F)F)C(C(=O)NC2CCCCC2)c2cccs2)c1 (centres undefined)	-25.8	-1.6	11.3	-9.8	17.5
CCCNC(=O)N1CC2(CCN(C(=O)CC)CC2)c2c(n(C)c3cc(OC)ccc23)[C@H]1CO	/	/	/	/	-8.5
Cc1noc(C)c1S(=O)(=O)N(C)C[C@H]1Oc2ccc(NC(=O)CCCCCC(=O)Nc3ccccc3N)cc2CC(=O)N([C@H](C)CO)C[C@@H]1C	/	/	/	/	-26.7
CCC(=O)N1CC(=O)N2[C@H](CO)[C@@H](c3ccc(C#Cc4cccc(OC)c4)cc3)[C@@H]2C1	/	/	/	/	-11.1

Assay outcomes: PubChem, several laboratories
